{"source": "ChEMBL document CHEMBL1201862", "about": "“PubChem BioAssay data set” (2004)", "note": "Out of some 54,000 sequences screened, about 4,000 (7.4%) were called active. No stated cut-off is given here; in the data, active = GI50 up to about 1.1 µM and inactive = higher. Only a sample is shown. Results with a measured potency or affinity are listed apart.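 Step 1: Grow cells in 96-well plates. Step 2: Expose to compound for 48 hours at 5 concentrations. Step 3: Interpolate endpoints linearly; if unreached, use highest concentration. GI50 = concentration required for 50% inhibition of growth.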"}
{"tested_on": "SNB-75", "assay": "NCI tumour cell line growth inhibition, 48 h", "units": {"GI50": "µM"}}
{"substance": "[Bis(aminomethyl)pentamethylenesilane]tetrachloropaltinum(IV), CHEMBL2146204", "GI50": 2.64}
{"substance": "[Bis(aminomethyl)diethylsilane]tetrachloroplatinum(IV), CHEMBL2146203", "GI50": 3.8}
{"substance": "CISPLATIN, CHEMBL11359", "GI50": 2.84}
{"substance": "mu-(1,7-nanodiamine-N,N')bis-(cis-aminedichloroplatimum (II)), CHEMBL2146215", "GI50": 12.4}
{"substance": "cis-Bis[[(trimethylsilyl)methyl]amino]tetrachloroplatinum(IV), CHEMBL2146191", "GI50": 15}
{"substance": "[Bis(aminomethyl)ethylmethylsilane]tetrachloroplatinum(IV), CHEMBL2146192", "GI50": 3.53}
{"substance": "[Bis(aminomethyl)dimethylsilane]tetrachloroplatinum(IV), CHEMBL2146190", "GI50": 11.5}
{"substance": "[Bis(aminomethyl)pentamethylenesilane]dichloropaltinum(II), CHEMBL2146202", "GI50": 2.9}
{"substance": "[Bis(aminomethyl)tetramethylenesilane]dichloropaltinum(II), CHEMBL2146205", "GI50": 29.5}
{"substance": "[Bis(aminomethyl)dimethylsilane]dichloroplatinum (II), CHEMBL2146201", "GI50": 9.23}
{"substance": "[Bis(aminomethyl)tetramethylenesilane]tetrachloropaltinum(IV), CHEMBL2146189", "GI50": 5.7}
